Laboratory results from PubChem BioAssay AID393 (SGCOxCompounds, 2006).
The source made the active and inactive calls. No rule for the calls is given here.

target: Serine/threonine-protein kinase pim-1 (Homo sapiens) (UniProt P11309); test: PIM1 kinase ligand binding by thermal shift, biophysical, human, melting temperature shift (AID 393); details: Thermal shift assay, at 10 µM, active compounds read high; protein 2 µM, buffer 10 mM Na Citrate, pH 6.5, NaCl 150 mM unless noted
Sequence (P11309 whole entry, looked up): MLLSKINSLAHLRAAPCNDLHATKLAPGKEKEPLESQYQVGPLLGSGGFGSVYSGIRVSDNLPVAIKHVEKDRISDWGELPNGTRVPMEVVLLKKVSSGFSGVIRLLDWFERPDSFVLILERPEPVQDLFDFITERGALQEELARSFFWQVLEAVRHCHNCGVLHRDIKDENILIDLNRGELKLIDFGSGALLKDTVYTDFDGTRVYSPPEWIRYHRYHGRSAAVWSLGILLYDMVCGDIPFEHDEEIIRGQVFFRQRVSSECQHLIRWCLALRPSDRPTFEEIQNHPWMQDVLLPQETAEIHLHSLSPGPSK

Row | SMILES | Tm shift
1 | Cc1c2ccncc2c(C)c2c1[nH]c1ccccc12 | 8.6 Celsius (active)
2 | O=C1Nc2ccccc2/C1=C\c1cnc[nH]1 | 3.92 Celsius [protein 3 µM, buffer 10 mM HEPES] (active)
3 | N#C/C(=C1\Nc2ccccc2S1)c1ccnc(NCCc2cccnc2)n1 | 10.3 Celsius (active)
4 | CCn1cnc2c(Nc3cccc(Cl)c3)nc(N[C@@H]3CCCC[C@@H]3N)nc21 | 5.8 Celsius (active)
5 | O=C1NC(=O)c2c1c1c3ccccc3n3c1c1c2c2ccccc2n1[C@@H]1CCC3O1 | 12.7 Celsius [protein 2 µM, buffer 10 mM PIPES, pH 6.5, NaCl 150 mM] (active)
